# Sampled rows, rich in hits. Any-hit rate of the full collection: about 32%.
# CYP2C9 inh: inhibitors of human CYP2C9. P11712. actives 20% (n = 96,000). CYP2C9 Supersomes, luciferin-H conversion, luminescence. inhibition, % at 5 µM. AID 777;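 active = blocking of liver enzyme CYP2C9 beyond about 50% at 5 µM, limit read from the data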
# CYP2C9 act: activators of human CYP2C9 | recombinant CYP2C9, luciferin-H conversion, luminescence; hits give high values; factor 1 = untreated enzyme, 0 = blocked | activation factor at 5 µM | actives 1.4% (n = 96,000);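 active = activation factor of 2 or more for CYP2C9 at a 5 µM dose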;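 also: 0 = sulfaphenazole-blocked wells and 1 = vehicle-only wells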
# PostGolgi ctrl: yeast control strain growth, post-Golgi counter-screen; actives 5% (n = 98,000); efflux-deficient yeast background strain, growth absorbance A615, 16 h; inhibition, % at 10 µM
# CYP2C19 inh: human CYP2C19 inhibition | P33261 | CYP2C19 Supersomes, luciferin-H EGE luminescence, 30 min | inhibition, % at 5 µM | actives 21% (n = 96,000) | AID 778;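 active = CYP2C19 inhibition above a set limit at 5 µM in the primary screen, cut at about 50% in these data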;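 also: plate controls were negative control wells for no effect and 2.5 mM tranylcypromine positive control for full effect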
# Target sequence (P33261 whole entry, looked up): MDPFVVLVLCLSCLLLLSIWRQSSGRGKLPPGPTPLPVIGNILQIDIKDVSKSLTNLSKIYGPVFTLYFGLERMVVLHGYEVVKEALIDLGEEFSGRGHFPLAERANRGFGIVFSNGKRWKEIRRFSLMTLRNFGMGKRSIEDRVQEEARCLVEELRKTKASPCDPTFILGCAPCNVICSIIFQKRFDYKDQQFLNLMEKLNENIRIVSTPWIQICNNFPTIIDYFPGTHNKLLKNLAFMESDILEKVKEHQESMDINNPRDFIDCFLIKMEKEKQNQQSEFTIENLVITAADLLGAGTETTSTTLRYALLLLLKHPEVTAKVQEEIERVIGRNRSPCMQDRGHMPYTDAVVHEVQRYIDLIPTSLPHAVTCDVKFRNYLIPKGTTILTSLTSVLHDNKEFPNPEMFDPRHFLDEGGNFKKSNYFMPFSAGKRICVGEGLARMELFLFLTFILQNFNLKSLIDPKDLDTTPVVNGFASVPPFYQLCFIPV
# PostGolgi yeast: growth inhibition of a yeast mutant, post-Golgi transport screen; post-Golgi transport phenotypic cell assay; inhibition, % at 10 µM; actives 0.9% (n = 98,000); AID 739;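 also: yeast cells grown in 1536-well plates; yeast grown about 18 h at 30C before absorbance read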
# CYP2C19 activ: cytochrome P450 2C19 (human) activation. recombinant CYP2C19, luciferin-H EGE luminescence; hits give high values; 0 = fully inhibited enzyme, 1 = untreated enzyme. activation factor at 5 µM. 96,000 tested, under 10 active. AID 1025;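 active = activation factor of at least 2 at 5 µM in the primary screen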;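 also: 0 = wells with 2.5 mM tranylcypromine and 1 = vehicle-only wells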
# * = called active by the depositor; / = no result shown. Rule as the data show it, unless noted: active = inhibition above about 30%; inactive = the rest.
SMILES,CYP2C9 inh,CYP2C9 act,PostGolgi ctrl,CYP2C19 inh,PostGolgi yeast,CYP2C19 activ
COCCCNC(=O)CN1CCN(Cc2ccc(Cl)cc2)C1=O,-9.1,1.1,4.3,5.0,-2.0,0.9
CCC(=O)Nc1nonc1-c1nc2ccccc2n1CCC(C)C,35.2,0.6,35.7*,5.5,3.0,0.9
CCS(=O)(=O)NCC(c1cccnc1)N1CCN(c2ccc(F)cc2)CC1 (centres undefined),3.3,1,-2.1,3.5,6.2,1
CN(C)C=NC(=O)c1ccc([N+](=O)[O-])c(CS(=O)(=O)c2ccc(Cl)cc2)c1,56.0*,0.4,1.2,75.1*,8.3,0.2
COc1ccc(NC(=O)OC(C)C)cc1,-4.4,1,6.2,15.9,6.3,0.8
C/C(N)=C(/C#N)C(=O)CN1CCCCC1,-18.2,1.2,-8.1,-10.7,14.9,1.1
Cc1cc(C)n(S(=O)(=O)c2cccc(Cl)c2Cl)n1,25.5,0.7,/,54.1*,/,0.5
COC(=O)CSc1nnc(-c2ccco2)n1Cc1ccco1,-6.5,1.1,-2.6,0.5,-1.7,1
COC(=O)c1cc(NC(=O)CC2SC(=Nc3ccccc3)N(CCc3c[nH]c4ccccc34)C2=O)cc(C(=O)OC)c1 (centres undefined),80.6*,0.2,5.8,4.9,1.0,1
COc1ccc(-c2nnn(CC(=O)c3c[nH]c4ccccc34)n2)cc1OC,26.4,0.7,-9.4,24.8,-9.3,0.8
O=c1c2ccccc2nc(-c2ccccc2)n1Cc1ccco1,23.0,0.8,5.3,9.4,-1.4,0.9
O=C(CSc1nnc(-c2ccc(O)cc2)n1Cc1ccco1)c1ccccc1,50.0*,0.5,5.9,38.5,-4.7,0.6
CC(=O)N1CCN=C1SCc1cccc(C(F)(F)F)c1,16.2,0.8,5.2,41.7,1.4,0.6
COc1ccc2c(c1)CCc1c(C(=O)Nc3ccc(OC)c(OC)c3)noc1-2,-6.9,1.1,0.3,21.8,-6.6,0.8
Cc1sc2nc(SCC(=O)C(C)(C)C)n(Cc3ccco3)c(=O)c2c1C,72.9*,0.3,39.2*,12.5,2.5,0.9
Cc1ccc(C(=O)N/C(=C\c2cccs2)C(=O)N2CCCCCC2)cc1,43.7,0.6,12.8,20.0,8.9,0.8
S=C(Nc1cccc2ccccc12)NN1CCOCC1,80.7*,0.2,5.7,75.2*,-23.0,0.2
O=S(=O)(c1cccc(-c2csc(-c3ccccc3)n2)c1)N1CCOCC1,61.2*,0.4,23.0,47.3,-6.2,0.5
CCCc1[nH]n(-c2nc3ccccc3s2)c(=O)c1C=NCC1CCCO1 (centres undefined),2.3,1,14.1,1.1,0.0,1
COc1nc(N(C#N)CC(N)=O)nc(N2CCCC2)n1,-2.1,1,4.7,-4.2,9.2,1
CC(C)C(C)NC(=O)COc1ccc(-c2ccccc2)cc1 (centres undefined),87.2*,0.1,18.4,18.0,32.0*,0.8
CCOC(=O)c1c(N)sc2c1CCC1C(=O)N(C3CCCCC3)C(=O)C21 (centres undefined),90.0*,0.1,7.0,90.6*,-1.4,0.1
O=S(=O)(Nc1ccc2c(c1)nc1n2CCN(Cc2ccccc2)C1)c1ccc(F)cc1,38.9,0.6,-5.9,24.8,0.8,0.8
Cc1cccc(N2CCN(C(=O)C3CCN(S(=O)(=O)c4cccc5cccnc45)CC3)CC2C)c1 (centres undefined),-31.5,1.3,0.8,85.2*,-0.9,0.1
CCc1cc(=O)oc2cc(C)c(CN3CCCC3)c(O)c12,-9.1,1.1,0.3,-15.8,13.5,1.2
SMILES,CYP2C9 inh,CYP2C9 act,PostGolgi ctrl,CYP2C19 inh,PostGolgi yeast,CYP2C19 activ
Cc1ccc(NC(=O)NC(=O)CSc2nnnn2C)c(C)c1,-14.2,1.1,2.6,15.9,4.7,0.8
CNC(=S)NCCc1ccc(OC)c(OC)c1,2.8,1,27.0,55.5*,-1.6,0.4
Cc1cc(C(=O)CSc2n[nH]c(N)n2)c(C)n1-c1cccc(F)c1,52.3*,0.5,27.2,89.7*,0.5,0.1
O=C(CSc1ccc2c(c1)OCCO2)NC(=O)NC1CCCC1,71.8*,0.3,2.8,94.5*,-3.9,0.1
c1ccc(C(Cc2nc(-c3ccccn3)no2)c2ccccc2)cc1,54.5*,0.5,25.1,29.1,-5.9,0.7
OCCSc1nnc(Nc2ccccc2)s1,-3.8,1,8.6,21.4,-2.0,0.8
O=C1CCCC(O)=C1C1NCCc2ccccc21 (centres undefined),19.9,0.8,2.6,5.6,9.3,0.9
CC1(c2ccccc2)NC(=O)N(CCOc2ccccc2)C1=O (centres undefined),-1.2,1,-2.6,65.1*,-3.3,0.3
CC(=O)Nc1ccc(S(=O)(=O)NCCNC(=O)c2ccccc2F)cc1,10.5,0.9,-0.4,-9.8,-8.4,1.1
Cc1ccc(-c2cc(C(=O)NCc3ccccn3)c3ccccc3n2)cc1,49.3,0.5,-0.3,25.3,19.1,0.7
CCOC(=O)Cc1cnc(NC(=O)NC(C(=O)OCC)(c2ccccc2)C(F)(F)F)s1 (centres undefined),32.7,0.7,6.5,53.0*,3.3,0.5
COC(=O)N1CCN(c2ccc(OC)cc2)CC1,-9.3,1.1,-4.8,44.7,3.0,0.6
COc1ccc(CCNC(=O)CSc2nnc(Cn3c(=O)sc4ccccc43)n2C)cc1OC,-3.5,1,8.0,5.3,6.0,0.9
CC1CCCN(c2ccc(C(=O)NCC3CCCO3)cn2)C1 (centres undefined),-5.0,1.1,-0.2,-2.9,18.6,1
O=C(c1ccccc1CCc1ccccc1)N1CCN(c2ccccn2)CC1,94.6*,0.1,20.1,90.8*,0.6,0.1
COc1ccccc1NC(=O)CSc1nnc(C)o1,-4.5,1,-4.0,-2.1,-4.4,1
CCOC(=O)CNC(=O)CSc1nc2cccnc2n1C,-5.2,1.1,-4.1,32.4,-0.5,0.7
O=C(Nc1ccc(-c2cc3ccccc3oc2=O)c(Cl)c1)c1cccnc1,-120.0,2.2*,2.4,22.2,-2.3,0.8
COc1cc(-c2nnn(CC(=O)NC3CCS(=O)(=O)C3)n2)ccc1OCc1ccccc1 (centres undefined),69.2*,0.3,3.7,51.7*,-0.9,0.5
N/C(Cc1cccs1)=N\OC(=O)COc1ccccc1,7.0,0.9,-2.6,20.7,1.1,0.8
Cc1cc(NC(=O)CSc2nc3c(c(=O)n2CCc2ccccc2)SC(C)C3)no1 (centres undefined),5.2,0.9,-2.6,-14.6,11.6,1.1
CCn1nc(C(=O)N2CCN(Cc3ccc4c(c3)OCO4)CC2)c2ccccc2c1=O,61.1*,0.4,-1.3,36.3,-1.2,0.6
Cc1cc(C)n2nc(SCC#N)nc2n1,/,/,-1.8,/,4.2,/
